# Values joined by “and” are separate entries in the source; they are usually repeats but may differ in a detail not shown here. Equal entries are not always repeated. Structures can show the parent of a compound that is named as a salt. The whole screen tested about 5,800 compounds, of which about 620 (11%) showed activity. The entries come from a sample that favours actives as a whole. Values without a mark were called inactive.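 Rule for the calls: active = score above a cut-off or among the top three wells of a plate; in these data no inactive exceeds 0.85.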
# Test system: primary human hepatic stellate cells (donor 1)
# Assay: scaled lipid accumulation score (0 = DMSO-like, 1 = nortriptyline-like); higher = stronger HSC inactivation (lipid re-accumulation), active = hit call of the paper
# Conditions: 48 h
# [1] = library stock concentration: 10 mM
# [2] = library stock concentration: 3.33 mM
# [3] = library stock concentration: 1 mM
# [4] = library stock concentration: 80 uM
# [5] = library stock concentration: 400 uM
# [6] = library stock concentration: 2 mM
# [7] = library stock concentration: 6.3 mM
# [8] = library stock concentration: 6.2 mM
smiles,measurement,setting,value
Cc1ccc(NC(=O)C(C)C)cc1C1CCN(Cc2ccc(Oc3ccc(F)c(F)c3)cc2)CC1.Cl,scaled lipid accumulation score,[1],1.29 (active)
CC(=O)c1ccc(N2CCOCC2)cc1O [DNA-PK Inhibitor III],scaled lipid accumulation score,[2],≤ 0
N[C@@H](CCC(=O)N[C@@H](CSN=O)C(=O)NCC(=O)O)C(=O)O [S-Nitrosoglutathione],scaled lipid accumulation score,[1],≤ -0.032
Cc1cc2nc3c(=O)[nH]c(=O)nc-3n(CC(O)C(O)C(O)COP(=O)(O)O)c2cc1C (stereo not drawn),scaled lipid accumulation score,[1],≤ 0
COC(=O)C1=C(C)NC(C)=C(C(=O)OC2CCCN(Cc3ccccc3)C2)C1c1cccc([N+](=O)[O-])c1 (stereo not drawn) [Benidipine HCl],scaled lipid accumulation score,[2],0.027
same,scaled lipid accumulation score,[1],0.476
COC(=O)C1=C(C)NC(C)=C(C(=O)OC2CCCN(Cc3ccccc3)C2)C1c1cccc([N+](=O)[O-])c1 (stereo not drawn),scaled lipid accumulation score,[1],0.032
CC1=C(C(=O)OC2CCCCC2)C(c2ccc([N+](=O)[O-])cc2)C2=C(CC(C)(C)CC2=O)N1 (stereo not drawn) [listing 1 of 2 here],scaled lipid accumulation score,[1],0.997 (active)
CC1=C(C(=O)OC2CCCCC2)C(c2ccc([N+](=O)[O-])cc2)C2=C(CC(C)(C)CC2=O)N1 (stereo not drawn) [listing 2 of 2 here],scaled lipid accumulation score,[2],0.763
CCCCCCOc1ccccc1C(N)=O [Exalamide],scaled lipid accumulation score,[1],≤ -0.027
COC(=O)c1c(C)[nH]c(C)c1C(=O)c1ccccc1Cc1ccccc1,scaled lipid accumulation score,[1],0.13 and 0.001
CNCCCCOc1ccccc1Cc1ccccc1 [Bifemelane],scaled lipid accumulation score,[1],1.08 (active)
CNCCCCOc1ccccc1Cc1ccccc1.Cl [Bifemelane hydrochloride],scaled lipid accumulation score,[1],1.41 (active)
CCOC(=O)c1c(Cc2cccc(Cl)c2)[nH]c2c1cc(O)c1ccccc12,scaled lipid accumulation score,[3],≤ 0
CC/C=C\C/C=C\C/C=C\CCCCCCCC(=O)NCCO [.alpha.-Linolenoyl Ethanolamide],scaled lipid accumulation score,[3],0.006
CCOc1nc(NC(=O)Cc2cc(OC)ccc2OC)cc(N)c1C#N [JNK Inhibitor VIII],scaled lipid accumulation score,[2],≤ 0
CNc1cc(OC)c(C(=O)NC2CCN(Cc3ccccc3)C2C)cc1Cl (stereo not drawn) [Nemonapride],scaled lipid accumulation score,[1],0.728
NC(=O)Nc1sc(-c2ccccc2)cc1C(N)=O [IKK-2 Inhibitor VI],scaled lipid accumulation score,[2],≤ 0
COc1cccc(CCc2ccccc2OCC[C@@H]2C[C@@H](O)CN2C)c1.Cl,scaled lipid accumulation score,[1],1.18 (active)
OC1(c2ccc(Cl)cc2)CCN(Cc2c[nH]c3ccccc23)CC1,scaled lipid accumulation score,[1],1.17 (active)
OCc1c[nH]c2ccccc12 [Indole-3-carbinol],scaled lipid accumulation score,[2],≤ 0
same,scaled lipid accumulation score,[1],≤ 0
c1ccc2c(Cc3c[nH]c4ccccc34)c[nH]c2c1 [Diidolylmethane],scaled lipid accumulation score,[3],≤ -0.021
CC[C@@H](CC[C@@H](C)[C@H]1CC[C@H]2[C@@H]3CCC4C[C@@H](O)CC[C@]4(C)[C@H]3CC[C@]12C)C(C)C (stereo partly drawn) [Beta-sistosterol],scaled lipid accumulation score,,≤ 0
"COc1cc(OC)cc(OC)c1 [1,3,5-trimethoxybenzene]",scaled lipid accumulation score,[1],≤ 0
COc1ccc2nc3n[nH]c(C)c3c(NCCOCCO)c2c1,scaled lipid accumulation score,[4],≤ -0.001
same,scaled lipid accumulation score,[5],≤ -0.001
same,scaled lipid accumulation score,[6],≤ -0.001
same,scaled lipid accumulation score,[2],0.203
same,scaled lipid accumulation score,[1],0.021
COc1ccc(-c2ccc3ncc4c(c3c2)n(-c2ccc(N3CCNCC3)c(C(F)(F)F)c2)c(=O)n4C)cn1.O=C(O)/C=C\C(=O)O,scaled lipid accumulation score,[5],0.909 (active)
COc1ccc(-c2ccc3ncc4c(c3c2)n(-c2ccc(N3CCNCC3)c(C(F)(F)F)c2)c(=O)n4C)cn1,scaled lipid accumulation score,[4],0.133
same,scaled lipid accumulation score,[6],0.546
same,scaled lipid accumulation score,[2],0.237
same,scaled lipid accumulation score,[1],≤ 0 and 0.223
COc1cc(OC)cc(-c2ccc3ncc4ccc(=O)n(-c5ccc(N6CCNCC6)c(C(F)(F)F)c5)c4c3c2)c1,scaled lipid accumulation score,[4],0.045
same,scaled lipid accumulation score,[5],0.305
same,scaled lipid accumulation score,[6],0.652
same,scaled lipid accumulation score,[1],0.426
S=c1[nH]c(-c2ccccc2)cn1-c1ccccc1,scaled lipid accumulation score,[1],≤ -0.07
Nc1c2c(nc3c1CCC3)CCCC2,scaled lipid accumulation score,[1],≤ 0
CCCCCCCCCCCCCCCCOC[C@H](COP(=O)([O-])OCC[N+](C)(C)C)OC(=O)CCCCCCCC(=O)O [Azelaoyl PAF],scaled lipid accumulation score,[3],≤ 0
CN(C)CCCN1c2ccccc2Sc2ccc(Cl)cc21 [Chlorpromazine] [listing 1 of 2 here],scaled lipid accumulation score,[7],1.09 (active)
CC(CN1c2ccccc2Sc2ccccc21)N(C)C (stereo not drawn) [Phenergan],scaled lipid accumulation score,[1],0.649
CC(CN1c2ccccc2Sc2ccccc21)N(C)C.Cl (stereo not drawn) [Promethazine hydrochloride],scaled lipid accumulation score,[1],0.888 (active)
CN(C)CCCN1c2ccccc2Sc2ccc(Cl)cc21 [Chlorpromazine hydrochloride],scaled lipid accumulation score,,0.717
same,scaled lipid accumulation score,[1],0.259
CN(C)CCCN1c2ccccc2Sc2ccc(Cl)cc21,scaled lipid accumulation score,[1],0.711
CN(C)CCCN1c2ccccc2Sc2ccccc21 [Promazine hydrochloride],scaled lipid accumulation score,,0.365
same,scaled lipid accumulation score,[8],0.834
same,scaled lipid accumulation score,[1],0.324
CN(C)CCCN1c2ccccc2Sc2ccc(Cl)cc21.Cl [Chlorpromazine HCl],scaled lipid accumulation score,[1],0.833 (active)
CC(CN1c2ccccc2Sc2ccccc21)N(C)C (stereo not drawn) [Promethazine hydrochloride],scaled lipid accumulation score,,0.571
same,scaled lipid accumulation score,[8],0.655
same,scaled lipid accumulation score,[1],0.748
CN(C)CCCN1c2ccccc2Sc2ccc(Cl)cc21 [Chlorpromazine HCl],scaled lipid accumulation score,[2],0.38
same,scaled lipid accumulation score,[7],0.53
CN(C)CCCN1c2ccccc2Sc2ccccc21.Cl [Promazine hydrochloride],scaled lipid accumulation score,[1],0.923 (active)
CCN(CC)C(C)CN1c2ccccc2Sc2ccccc21 (stereo not drawn) [Ethopropazine hydrochloride],scaled lipid accumulation score,,0.644
same,scaled lipid accumulation score,library stock concentration: 5.7 mM,0.667
same,scaled lipid accumulation score,[1],0.301 and 0.673
CN(C)CCCN1c2ccccc2Sc2ccc(Cl)cc21 [Chlorpromazine] [listing 2 of 2 here],scaled lipid accumulation score,[1],0.466
CC(CN1c2ccccc2Sc2ccccc21)N(C)C (stereo not drawn) [Promethazine HCl],scaled lipid accumulation score,[2],≤ 0
same,scaled lipid accumulation score,library stock concentration: 7 mM,0.609
same,scaled lipid accumulation score,[1],0.62
CCCCCC(O)C=CC1C(O)CC(O)C1CC=CCCCC(=O)OC (stereo not drawn) [Prostaglandin F2.alpha. methyl ester],scaled lipid accumulation score,[3],≤ 0
"Nc1ncnc2c1nc(Br)n2[C@@H]1O[C@@H]2COP(=O)(O)O[C@H]2[C@H]1O [8-Bromo-cAMP, sodium salt]",scaled lipid accumulation score,[1],≤ -0.006
Nc1ncnc2c1nc(Br)n2[C@@H]1O[C@@H]2COP(=O)(O)O[C@H]2[C@H]1O [8-Bromo-cAMP],scaled lipid accumulation score,library stock concentration: 12.3 mM,0.137
CC(NC(=O)c1ccccc1/N=C/c1c(O)ccc2ccccc12)c1ccccc1 (stereo not drawn) [Sirtinol],scaled lipid accumulation score,[2],0.008
same,scaled lipid accumulation score,[1],0.024 and ≤ -0.001
CCCCCCCCCCCCCCCCOC[C@H](COP(=O)([O-])OCC[N+](C)(C)C)OC [2-O-methyl PAF C-16],scaled lipid accumulation score,[3],≤ 0
CCCCC[C@H](O)/C=C/[C@H]1CC[C@H](O)[C@@H]1C/C=C\CCCC(=O)O [11-deoxy Prostaglandin F2.alpha.],scaled lipid accumulation score,[3],≤ 0
"CCCCCCC(=O)SC[C@H](COP(=O)([O-])OCC[N+](C)(C)C)SC(=O)CCCCCC [1,2-bis(heptanoylthio) Glycerophosphocholine]",scaled lipid accumulation score,[3],≤ 0
CNC(=O)[C@H](Cc1c[nH]c2ccccc12)NC(=O)[C@@H](CC(=O)NO)CC(C)C,scaled lipid accumulation score,library stock concentration: 12.9 mM,≤ -0.009
"CNC(=O)[C@H](Cc1c[nH]c2ccccc12)NC(=O)[C@@H](CC(=O)NO)CC(C)C [Ilomastat (GM6001, Galardin)]",scaled lipid accumulation score,[2],≤ -0.009
same,scaled lipid accumulation score,[1],≤ 0
NC(=O)N1c2ccccc2CC(O)c2ccccc21 (stereo not drawn) [Licarbazepine],scaled lipid accumulation score,[1],0.008
O=c1c(O)c(-c2ccc(O)c(O)c2)oc2cc(O)c(O)c(O)c12 [Quercetagetin],scaled lipid accumulation score,[2],≤ 0
O=C(O)C(Cc1c[nH]c2ccccc12)N1C(=O)c2ccccc2C1=O (stereo not drawn),scaled lipid accumulation score,[4],≤ 0
same,scaled lipid accumulation score,[5],≤ 0
same,scaled lipid accumulation score,[6],≤ 0
same,scaled lipid accumulation score,[2],≤ 0
same,scaled lipid accumulation score,[1],0.017 and ≤ 0
C#CCOc1ccccc1CCCCCC(=O)NS(C)(=O)=O,scaled lipid accumulation score,[3],0.013
O=C1CCc2cc(OCCCCc3nnnn3C3CCCCC3)ccc2N1 [Cilostazol],scaled lipid accumulation score,,≤ 0
same,scaled lipid accumulation score,[2],≤ 0
same,scaled lipid accumulation score,library stock concentration: 5.4 mM,≤ 0
O=C1CCc2ccc(OCCCCN3CCN(c4cccc(Cl)c4Cl)CC3)cc2N1 [Aripiprazole],scaled lipid accumulation score,[2],≤ 0
same,scaled lipid accumulation score,library stock concentration: 4.5 mM,0.238 and 0.464
same,scaled lipid accumulation score,[1],0.827
O=C1CCc2ccc(OCCCCN3CCN(c4cccc(Cl)c4Cl)CC3)cc2N1,scaled lipid accumulation score,[1],0.964 (active)
Cn1sc(=O)n(Cc2ccccc2)c1=O [GSK-3b Inhibitor I],scaled lipid accumulation score,[2],≤ 0
Cc1ccc(NC2=CC(=O)c3sc(C)nc3C2=O)cc1 [Ryuvidine],scaled lipid accumulation score,[1],0.904 (active)
Cc1ccc(NC2=CC(=O)c3sc(C)nc3C2=O)cc1 [Cdk4 Inhibitor III],scaled lipid accumulation score,[2],0.942 (active)
O=C(O)[C@]1(Cc2cccc(Nc3nccs3)n2)CC[C@@H](Oc2cccc(Cl)c2F)CC1,scaled lipid accumulation score,[2],≤ 0
same,scaled lipid accumulation score,[1],0.039
CCC[C@H](NC(=O)[C@@H]1[C@H]2CCC[C@H]2CN1C(=O)[C@@H](NC(=O)[C@@H](NC(=O)c1cnccn1)C1CCCCC1)C(C)(C)C)C(=O)C(=O)NC1CC1 [Telaprevir (VX-950)],scaled lipid accumulation score,[2],≤ 0
same,scaled lipid accumulation score,[1],≤ 0
